Results reported in ChEMBL document CHEMBL4513216, “Probing the Open Global Health Chemical Diversity Library for Multistage-Active Starting Points for Next-Generation Antimalarials” (ACS Infect Dis, 2020).
Out of some 69,000 compounds screened, about 8,600 (12%) showed an effect of 50% or more. The sample holds strong results, similar compounds and a random draw of the others, so the mix is not that of the screen.

System: Plasmodium berghei
Assay: Screen against P. berghei liver stage (PbLuc), transformed with Luciferase, at 10uM
Assay type: functional, HepG2
Details: tested at 10 uM

Compound | INHIBITION
N#Cc1cc(F)ccc1CN1CCCCC1Cn1cccn1 (stereo not drawn) | 5.03%
COc1cccc(N2CC3(CCN(Cc4nccn4C)C3)CC2=O)c1 (stereo not drawn) | 40.4%
O=C(O)c1ccccc1CN1CCC2(Cc3ccccc3CNC2=O)C1 (stereo not drawn) | 40%
CC(C)NC(=O)C1CN(Cc2ccsc2)Cc2ccnn2C1 (stereo not drawn) | 37.9%
O=C(Cc1cc(-c2ccc3c(c2)OCCO3)on1)NCc1ccccn1 | 70%
Cc1cc(N2CCCC(O)(CN(C)C(=O)CCN)C2)c2cnccc2n1 (stereo not drawn) | -6.88%
O=C(c1ccc2nncn2c1)N1CCCCC1Cn1cccn1 (stereo not drawn) | 54.4%
CC(C)CC1SCC(=O)Nc2c1cnn2C1CCCC1 (stereo not drawn) | -37.2%
COc1ccccc1C1(CNCc2ccc(C#N)cc2)CCOCC1 | 29.6%
COc1ccccc1N1CCC(CNCc2cccc(O)c2)C1 (stereo not drawn) | 37.5%
CCn1ncc2c1C(COCC1CC1)N(Cc1cnn(C)c1)CC2 (stereo not drawn) | -44.2%
Fc1ccc(-c2n[nH]cc2-c2ccnc(NCCN3CCCC3)n2)cc1 | 35.3%
CS(=O)(=O)N1CCc2c(nnn2CC2CC2)C1COCC1CC1 (stereo not drawn) | 58.5%
Cc1ccccc1OCCCC(=O)NCC1CN(C)CCO1 (stereo not drawn) | 22.265%
CCc1cc(=O)n(CC(=O)N2CCC(C)CC2)c(-c2cccc(F)c2)n1 | 17.6%
Cc1cnn(CC2CCCN2c2ncnc3sccc23)c1 (stereo not drawn) | 56.1%
CC(NC(=O)NCCCn1cccn1)c1ccncc1 (stereo not drawn) | 36.3%
O=c1[nH]c2cn(-c3cccc(Cl)c3)c(=O)n2[nH]1 | -14.9%
CN(CCc1ccncc1)C(=O)c1sccc1OC(F)F | -2.97%
Cc1nccc(C(=O)NC(COCC(C)C)c2ccco2)n1 (stereo not drawn) | -19.4%
CSCC(C)(O)CNC(=O)c1cc(Br)ccc1Cl (stereo not drawn) | 55.4%
Cc1ccc(-c2cc(C3CCNCC3)nc(C)n2)cc1 | 6.26%
CC(C)[C@@H]1CN(C(=O)C2(c3ccccc3)CC2)C[C@H]1C(=O)O | 50.1%
Cc1cnc2[nH]c(C(F)(F)F)c(CN3CCCC(CO)C3)c2c1 (stereo not drawn) | 50.8%
CCOCCCNC(=O)CN(c1cc(C)cc(C)c1)S(C)(=O)=O | 34.2%
COCCN(CCC#N)Cn1cc(Cl)cn1 | 5.29%
CCNC(=O)c1ncn2c1CN(C)S(=O)(=O)c1ccccc1-2 | -1.53%

Compound | INHIBITION
O=C(NCCC1CCN(CC(F)(F)F)CC1)C1CCCOC1 (stereo not drawn) | -10.3%
COc1ccccc1NCc1cscn1 | 27.5%
CN1CC2(CCCCN2C(=O)c2ccsc2)CC1=O (stereo not drawn) | 35.8%
COc1cccc(S(=O)(=O)CCN2CCN(CCO)CC2)c1 | 8.24%
COc1cc(C)nc(N2CCN(C(=O)c3cc(C)no3)CC2)n1 | 19.2%
c1cn(-c2ccc(CN3CCOC(Cn4cncn4)C3)cc2)cn1 (stereo not drawn) | 27.6%
N#Cc1ccc(N2CCN(c3ccc4nncn4n3)CC2)nc1 | -23.4%
Cc1nc(O)cc(C2CCN(C(=O)c3[nH]nc4c3CC(C)CC4)CC2)n1 (stereo not drawn) | 9.52%
Cc1nnc2n1CCN(Cc1nc3c(F)cccc3[nH]1)C2 | -43.5%
O=C(NC1CCC1)[C@@H]1C[C@@H]2CCN(CCc3ccccc3)C[C@H]2O1 | 81.2%
CCc1cnc(CNC(=O)NCCc2ccc(O)cc2)s1 | 71.1%
COc1ccc2c(c1)OCC(Cc1ccc(C)nc1N)C2 (stereo not drawn) | 57.2%
CCCN1CCC(CC(=O)NCCc2nc(C)cc(C)n2)CC1 | -37.2%
CS(=O)(=O)c1cn[nH]c1C1CCCN1C(=O)c1cccnc1 (stereo not drawn) | 24.4%
CC(O)CN1CCN(C(=O)CCOC(C)C)CC1 (stereo not drawn) | 8.05%
CCC[C@H]1CN(C(=O)CCn2ccccc2=O)C[C@@H]1NS(C)(=O)=O | -7.98%
O=C(Cc1c[nH]c2ccccc12)N1CCC(Nc2cccnc2)CC1 | -12.2%
NC(=O)C(NC(=O)CCc1ccc(Cl)s1)c1ccccc1 (stereo not drawn) | -19.7%
CCn1nnc2c1C(COCCN(C)C)CN(Cc1ccc(C)s1)C2 (stereo not drawn) | -22.1%
Cc1cnn(CC2CCCN2C(=O)c2csc(C3CC3)n2)c1 (stereo not drawn) | -23.9%
C[C@@H]1CN(S(=O)(=O)c2ccc(F)cc2Cl)C[C@]1(C)O | 5.94%
Cc1ccc(NC(=O)N2CCCC(N(C)C)C2)c(Br)c1 (stereo not drawn) | 15.1%
COc1cc(N2C[C@H]3CN(Cc4ccccn4)C[C@H]3C2)ncn1 | 85.6%
COc1ccc(C(=O)NC(CC(=O)O)c2cccs2)c(OC)c1 (stereo not drawn) | -5.25%
CCNc1ccnc(CN2CCCC2C(=O)Nc2nccs2)c1 (stereo not drawn) | 85.1%
CN1CCN(C(=O)c2ccccc2)CC(Cc2cc(N(C)C)ncn2)C1 (stereo not drawn) | 21.1%
